Here are results for 4 compounds from PubChem BioAssay (EPA / NIEHS).

Several values for one entry are separate records, joined by “and”; a condition that tells them apart may be missing. Identical values can stand only once. Inconclusive results are not listed. Activity calls are given as the source filed them. How the source made its calls, unless noted: active means hit-call score of the fitted dose curve at least 0.9, where 1 is the maximum; inactive means score below 0.9.

Read-out in assay [1]: Monocyte Chemoattractant Protein-1 (MCP1), CCL2 (gene 6347)
The assay is described as follows: BSK_LPS_MCP1: BioMAP Diversity Plus: LPS Assay for Monocyte Chemoattractant Protein-1 (MCP1) Biomarker Activity (AID 2283081). As to conditions: primary human HUVEC with PBMC; actives raise or lower the signal. Put shortly: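 Human umbilical vein endothelial cells co-cultured with PBMC, LPS-stimulated; secreted MCP-1 measured by ELISA 24 h after compound addition. Bidirectional curve fitting against DMSO baseline; SRB total-protein staining in parallel cultures for cytotoxicity.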

Assay [2] in a line: BSK_LPS_PGE2: BioMAP Diversity Plus: LPS Assay for Prostaglandin E2 (PGE2) Biomarker Activity (AID 2283082).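 On AC50: secreted prostaglandin E2 measured by ELISA in LPS-stimulated co-culture.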 The settings on record: primary human HUVEC with PBMC; actives raise or lower the signal. Summed up:
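Primary human endothelial cells and blood mononuclear cells, co-cultured with LPS, receive test chemical; PGE2 ELISA follows at 24 h, with SRB-stained parallel cultures flagging cytotoxicity.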

Read-out in assay [3]: Macrophage colony-stimulating factor (MCSF), CSF1 (gene 1435)
As to the kind of experiment: BSK_LPS_MCSF: BioMAP Diversity Plus: LPS Assay for Macrophage colony-stimulating factor (MCSF) Biomarker Activity (AID 2283083). The settings on record: primary human HUVEC with PBMC; actives raise or lower the signal. Put shortly: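 HUVEC–PBMC co-culture, M-CSF measured by ELISA 24 h after chemical dosing. Fitted in both directions relative to DMSO as negative control; overt cytotoxicity assessed by SRB total-protein staining in parallel cultures.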

Read-out in assay [4]: Tissue Factor, F3 (gene 2152)
As to the kind of experiment: BSK_LPS_TissueFactor: BioMAP Diversity Plus: LPS Assay for Tissue Factor Biomarker Activity (AID 2283084). As to conditions: primary human HUVEC with PBMC; actives raise or lower the signal. Put shortly:
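Human umbilical vein endothelial cells co-cultured with PBMC were dosed with compound. Cell-surface CD142 was measured by ELISA 24 h later. Activity was fitted bidirectionally against DMSO, with SRB total-protein staining in parallel cultures for cytotoxicity.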

Read-out in assay [5]: Vascular cell adhesion molecule 1 (VCAM1), VCAM1 (gene 7412)
As to the kind of experiment: BSK_LPS_VCAM1: BioMAP Diversity Plus: LPS Assay for Vascular cell adhesion molecule 1 (VCAM1) Biomarker Activity (AID 2283086). As to conditions: primary human HUVEC with PBMC; actives raise or lower the signal. Put shortly: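 Measured by ELISA: VCAM-1 in LPS-activated HUVEC/PBMC co-cultures 24 h after treatment. Values reflect bidirectional fitting with DMSO as baseline.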

Read-out in a further assay: CD38, CD38 (gene 952)
As to the kind of experiment: BSK_SAg_CD38: BioMAP Diversity Plus: SAg Assay for CD38 Biomarker Activity (AID 2283087). The settings on record: primary human HUVEC with PBMC; actives raise or lower the signal. Put shortly:
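Measures CD38 on a human endothelial/PBMC co-culture driven by SEB and TSST-1, 24 h after compound exposure, using ELISA with fluorescence detection; DMSO defines baseline for bidirectional curve fitting.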

Read-out in another assay: CD40, CD40 (gene 958)
The assay is described as follows: BSK_SAg_CD40: BioMAP Diversity Plus: SAg Assay for CD40 Biomarker Activity (AID 2283088). The settings on record: primary human HUVEC with PBMC; actives raise or lower the signal. Summed up: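 HUVEC plus PBMC co-culture, superantigen-activated, with CD40 read by ELISA 24 h after dosing. Curves fitted in both directions against DMSO. Overt cytotoxicity checked by parallel SRB total-protein staining.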

Read-out in the next assay: CD69, CD69 (gene 969)
As to the kind of experiment: BSK_SAg_CD69: BioMAP Diversity Plus: SAg Assay for CD69 Biomarker Activity (AID 2283089). As to conditions: primary human HUVEC with PBMC; actives raise or lower the signal. Put shortly: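 Values derive from bidirectional fitting relative to DMSO vehicle. Cells: umbilical vein endothelium plus peripheral blood mononuclear cells, treated 24 h before fluorescent ELISA for CD69.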

Read-out in assay [6]: Monocyte Chemoattractant Protein-1 (MCP1), CCL2 (gene 6347)
As to the kind of experiment: BSK_SAg_MCP1: BioMAP Diversity Plus: SAg Assay for Monocyte Chemoattractant Protein-1 (MCP1) Biomarker Activity (AID 2283090). The settings on record: primary human HUVEC with PBMC; actives raise or lower the signal. Summed up:
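Values derive from bidirectional fitting of ELISA-measured MCP1 against DMSO controls. Readings were taken 24 h after dosing human vascular endothelial cells co-cultured with peripheral blood mononuclear cells under superantigen stimulation.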

Read-out in assay [7]: E-selectin (Homo sapiens) (UniProt P16581)
As to the kind of experiment: BSK_SAg_Eselectin: BioMAP Diversity Plus: SAg Assay for Eselectin Biomarker Activity (AID 2283091). As to conditions: primary human HUVEC with PBMC; actives raise or lower the signal. Summed up:
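Human umbilical vein endothelial cells co-cultured with peripheral blood mononuclear cells, SAg system. E-selectin is measured by ELISA 24 h after dosing and fitted bidirectionally against DMSO. Cytotoxicity is checked by SRB staining of parallel cultures.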

A short description of assay [8]: BSK_SAg_PBMCCytotoxicity: PBMC Cytotoxicity Assessment in the BioMAP Diversity Plus: SAg Assay (AID 2283093).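 Further: PBMC viability measured as Alamar Blue reduction fluorescence at 546/580 nm; fitted both ways against DMSO so a hit may be loss or gain of signal.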 As to conditions: primary human HUVEC with PBMC. Summed up:
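Alamar Blue reduction (6 h, 546/580 nm) reports PBMC cytotoxicity after 90 h superantigen activation (SEB, TSST-1; 20 ng/mL final each) with 1 h compound pre-treatment. Gain or loss of signal fitted versus DMSO.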

Read-out in assay [9]: Interleukin-8 (IL8), CXCL8 (gene 3576)
As to the kind of experiment: BSK_SAg_IL8: BioMAP Diversity Plus: SAg Assay for Interleukin-8 (IL8) Biomarker Activity (AID 2283094). The settings on record: primary human HUVEC with PBMC; actives raise or lower the signal. Summed up:
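Primary human endothelial cells with PBMC, exposed 24 h; IL-8 determined by ELISA, analysed bidirectionally relative to DMSO.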

Assay [10] is described as follows: BSK_SAg_Proliferation: Cell Proliferation Assessment in the BioMAP Diversity Plus: SAg Assay (AID 2283095).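 Further: relative cell number as total protein by SRB absorbance in sub-confluent culture.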 As to conditions: primary human HUVEC with PBMC. Put shortly:
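A human primary co-culture of umbilical vein endothelium and blood mononuclear cells receives compound; relative cell number is quantified at 96 h by SRB staining and 560 nm absorbance, with DMSO-referenced bidirectional curve fitting.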

Assay [11] can be described thus: BSK_SAg_SRB: Viability Assessment in the BioMAP Diversity Plus: SAg Assay (AID 2283096).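 Further: cells read one day after compound addition; hits may be either gain or loss of signal compared with DMSO.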 As to conditions: primary human HUVEC with PBMC. Put shortly: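 This overt-cytotoxicity endpoint quantifies protein in human endothelial/PBMC co-cultures at 24 h using SRB absorbance (560 nm) after trichloroacetic acid fixation. Values reflect signal change from the DMSO negative control, fitted bidirectionally.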

The target in assay [12] is human CYP19A1, CYP19A1 (gene 1588) (UniProt P11511). The assay is described as follows: NVS_ADME_hCYP19A1: NovaScreen (NVS) CYP450-related Enzyme Activity (ADME) Assay for human CYP19A1 (AID 2283098; active means hit-call score of the fitted dose curve at least 0.9, where 1 is the maximum;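 further: potency for inhibitors seen as loss of fluorescent enzyme signal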). Put shortly:
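Compounds were first screened at 10 uM in duplicate against purified enzyme, with a fluorogenic substrate and fluorescence intensity detection after 0.5 h. Inhibition appears as reduced signal against acetonitrile control.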

Assay [13] has as its target human CYP1A1, CYP1A1 (gene 1543) (UniProt P04798). The assay is described as follows: NVS_ADME_hCYP1A1: NovaScreen (NVS) CYP450-related Enzyme Activity (ADME) Assay for human CYP1A1 (AID 2283100; active means hit-call score of the fitted dose curve at least 0.9, where 1 is the maximum). Summed up:
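Recombinant CYP1A1 with a fluorogenic substrate, cell-free, read 1 h after dosing; acetonitrile as negative control. Single-concentration screen at 10 uM in duplicate, then concentration-response up to 20 uM for chemicals meeting ~30% inhibition threshold.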

E-selectin (Homo sapiens), sequence (P16581 whole entry, looked up): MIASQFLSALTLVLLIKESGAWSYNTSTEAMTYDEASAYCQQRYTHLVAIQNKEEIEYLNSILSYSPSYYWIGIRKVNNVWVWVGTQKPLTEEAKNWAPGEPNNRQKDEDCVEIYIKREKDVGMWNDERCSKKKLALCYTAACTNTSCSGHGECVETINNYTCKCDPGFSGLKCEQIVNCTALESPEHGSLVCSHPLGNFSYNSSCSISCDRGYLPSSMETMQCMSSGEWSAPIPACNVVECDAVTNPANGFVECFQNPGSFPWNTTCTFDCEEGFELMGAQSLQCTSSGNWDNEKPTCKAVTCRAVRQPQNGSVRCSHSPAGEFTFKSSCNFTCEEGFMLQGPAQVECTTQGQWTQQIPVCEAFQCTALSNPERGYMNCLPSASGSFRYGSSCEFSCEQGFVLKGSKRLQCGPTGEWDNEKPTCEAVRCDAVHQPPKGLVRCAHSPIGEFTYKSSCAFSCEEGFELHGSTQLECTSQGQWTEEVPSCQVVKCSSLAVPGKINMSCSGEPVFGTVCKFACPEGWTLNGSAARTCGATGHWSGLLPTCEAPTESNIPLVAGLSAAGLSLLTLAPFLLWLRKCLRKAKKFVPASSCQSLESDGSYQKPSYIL
human CYP19A1, CYP19A1 (gene 1588), sequence (P11511 whole entry, looked up): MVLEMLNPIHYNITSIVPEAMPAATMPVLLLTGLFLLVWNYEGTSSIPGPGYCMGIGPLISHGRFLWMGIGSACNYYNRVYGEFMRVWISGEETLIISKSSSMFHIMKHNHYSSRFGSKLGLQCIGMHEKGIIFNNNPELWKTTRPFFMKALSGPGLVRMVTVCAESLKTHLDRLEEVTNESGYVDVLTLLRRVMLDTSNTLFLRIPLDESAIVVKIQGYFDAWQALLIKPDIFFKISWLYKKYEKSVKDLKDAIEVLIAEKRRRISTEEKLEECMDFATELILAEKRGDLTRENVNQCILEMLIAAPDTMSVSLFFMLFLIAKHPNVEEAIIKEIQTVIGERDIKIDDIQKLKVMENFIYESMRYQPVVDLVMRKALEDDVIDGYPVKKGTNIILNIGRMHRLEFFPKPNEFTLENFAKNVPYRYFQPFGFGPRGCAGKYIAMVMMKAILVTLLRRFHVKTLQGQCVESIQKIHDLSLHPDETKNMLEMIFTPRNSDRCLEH
human CYP1A1, CYP1A1 (gene 1543), sequence (P04798 whole entry, looked up): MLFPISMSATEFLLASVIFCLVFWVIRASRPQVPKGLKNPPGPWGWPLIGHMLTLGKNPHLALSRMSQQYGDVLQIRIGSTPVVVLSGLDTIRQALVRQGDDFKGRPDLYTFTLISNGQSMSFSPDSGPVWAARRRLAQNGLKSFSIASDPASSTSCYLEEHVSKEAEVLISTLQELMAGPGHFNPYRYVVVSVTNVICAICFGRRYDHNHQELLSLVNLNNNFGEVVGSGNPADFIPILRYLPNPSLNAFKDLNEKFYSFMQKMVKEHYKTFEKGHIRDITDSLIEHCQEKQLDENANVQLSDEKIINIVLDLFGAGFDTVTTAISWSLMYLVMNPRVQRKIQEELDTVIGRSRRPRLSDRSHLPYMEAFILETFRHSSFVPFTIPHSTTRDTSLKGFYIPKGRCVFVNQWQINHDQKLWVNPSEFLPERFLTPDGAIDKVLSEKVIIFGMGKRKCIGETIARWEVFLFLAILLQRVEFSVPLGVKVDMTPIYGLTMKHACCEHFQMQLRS

As to `Cc1ccccc1[N+](=O)[O-]`, the outcome in [1] is “inactive”; in assay [2] it was “inactive”; in assay [3], “inactive”; in assay [4], “inactive”; in [5] it was “inactive”; with CD38, CD38 (gene 952), “inactive”. Moreover, the outcome with CD40, CD40 (gene 958) is “inactive”; with CD69, CD69 (gene 969) it was “inactive”; in assay [6] it was “inactive”; in [7] it was “inactive”; in assay [8], “inactive”; in assay [9], “inactive”. Besides, the outcome in assay [10] and in [11] was inactive.

For `C[C@]12CCC(=O)C=C1CC[C@@H]1[C@@H]2CC[C@]2(C)C(=O)CC[C@@H]12`, the outcome is “inactive” in assay [1]; “inactive” in assay [2]; “inactive” in assay [3]; “inactive” in assay [4]; “inactive” in assay [5]; “inactive” in the assay with CD38, CD38 (gene 952). Also, the outcome is “inactive” in the assay with CD40, CD40 (gene 958); “inactive” with CD69, CD69 (gene 969); “inactive” in assay [6]; “inactive” in [7]; “inactive” in [8]; “inactive” in [9]. In addition, the result in assay [10] was inactive. Also, the AC50 in assay [11] is 20 µM (active); in assay [12] it was 5.03 µM (active) and 5.63 µM (active) and 1.44 µM (active).

For the compound `CC#Cc1cc(C)nc(Nc2ccccc2)n1`, the outcome is “inactive” in [1]; “inactive” in assay [3]; “inactive” in [4]; “inactive” in assay [5]; “inactive” with CD38, CD38 (gene 952); “inactive” in the assay with CD40, CD40 (gene 958). The outcome with CD69, CD69 (gene 969) is “inactive”; in assay [6], “inactive”; in assay [7] it was “inactive”; in assay [8] it was “inactive”; in [9] it was “inactive”; in assay [11], “inactive”. Moreover, the AC50 in [2] was 8.96 µM (active); in assay [10] it was 28.3 µM (active); in assay [13], 0.617 µM (active).

Turning to `Clc1ccc(Cl)cc1`, the outcome in assay [1] is “inactive”; in assay [2] it was “inactive”; in assay [3], “inactive”; in [4], “inactive”; in assay [5], “inactive”; with CD38, CD38 (gene 952) it was “inactive”. Also, the outcome with CD40, CD40 (gene 958) was “inactive”; with CD69, CD69 (gene 969) it was “inactive”; in assay [6] it was “inactive”; in assay [7], “inactive”; in assay [8] it was “inactive”; in [9], “inactive”. The result in assay [10] and in assay [11] was inactive.
